Results published in PubChem BioAssay (NCATS).
Where “and” joins values, the source holds several entries; their conditions need not be identical. Equal entries are not always repeated. Records with an inconclusive call do not appear. Calls of active or inactive are those of the source. The call rests on the fitted dose curve; in most records, active means well fitted curve in the direction sought with a large enough effect; inconclusive means small, poorly fitted or top-dose-only effect, or another doubt; inactive means no such curve, though single readings can be large; an effect the other way counts as inactive or inconclusive.

Assays:
[1] = Viability qHTS for spleen associated tyrosine kinase inhibitor (SYKi) naive MV4-11 cells (AID 1963823); further: nearly all actives have a fitted effect of over 40% in size
How it was run: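 Seeding of 500 SYKi-naive MV4-11 cells per well onto pre-dispensed compounds preceded a 72 hr incubation at 37 C. Luminescent CellTiter-Glo signal, read after 10 min at room temperature, reflected viable cells.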

[2] = Viability qHTS for spleen associated tyrosine kinase inhibitor (SYKi) drug resistant MV4-11 cells (AID 1963824); further: nearly all actives have a fitted effect of over 35% in size
How it was run: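 CellTiter-Glo luminescence, read 10 min after reagent addition, reports viability after a 72 hr compound exposure. Cells are an MV4-11 line made resistant to SYK inhibition, seeded at 500 per well onto compound-containing plates.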

[3] = Cellular viability qHTS for adrenocortical cancer (ACC) cell line NCI-H295R (AID 1963990); further: nearly all actives have a fitted effect of over 60% in size;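 on activity change, negative = viability loss: 0% = DMSO only wells and -100% = full killing with cytotoxic reference compound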
How it was run: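 IC50 and maximal efficacy derive from four-parameter logistic modelling of titration curves, with reads scaled between DMSO-only wells (0%) and doxorubicin hydrochloride (100% inhibition). Compounds spanned up to 46 uM over 48 h.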

[4] = Quantitative highthroughput screen to assess conditional lethalithy of NOMO1 cells grown in RPMI1640 with untreated serum (RPMI+s) (AID 1963876); further: nearly all actives have a fitted effect of over 35% in size;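 on Viability: 100% = DMSO wells and 0% = empty wells without cells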
How it was run: (§1)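 Each medium arm—HPLM with 10% dialyzed FBS, or RPMI1640 with 5 mM glucose and 10% untreated or dialyzed FBS—was screened against an 11-point, 3-fold compound titration for 48 h at 37 °C, with CellTiter-Glo luminescence as endpoint.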

[5] = Quantitative highthroughput screen to assess conditional lethalithy of NOMO1 cells grown in RPMI1640 with dialyzed fetal bovine serum (RPMI+ds) (AID 1963877); further: nearly all actives have a fitted effect of over 30% in size;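 on Viability: series mostly up to about 46 µM; 100% = DMSO control wells and 0% = empty wells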
How it was run: as §1

[6] = Quantitative highthroughput screen to assess conditional lethalithy of NOMO1 cells grown in Human Plasma-Like Medium with dialyzed fetal bovine serum (HPLM+ds) (AID 1963878); further: nearly all actives have a fitted effect of over 35% in size;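 on Viability: 100% = DMSO wells and 0% = empty wells on each plate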
How it was run: as §1

[7] = Quantitative highthroughput screen to assess conditional lethalithy of P12 Ichikawa cells grown in Human Plasma-Like Medium with dialyzed fetal bovine serum (HPLM+ds) (AID 1963879); settings: Potency: viability; further: nearly all actives have a fitted effect of over 35% in size; on Viability: series mostly up to about 46 µM
How it was run: as §1

[8] = Quantitative highthroughput screen to assess conditional lethalithy of P12 Ichikawa cells grown in RPMI1640 with dialyzed fetal bovine serum (RPMI+ds) (AID 1963880); settings: Potency: P12-Ichikawa viability; further: nearly all actives have a fitted effect of over 35% in size;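 on Viability: 100% = DMSO wells and 0% = empty wells on each plate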
How it was run: as §1

[9] = Quantitative highthroughput screen to assess conditional lethalithy of P12 Ichikawa cells grown in RPMI1640 with untreated serum (RPMI+s) (AID 1963881); settings: Potency: viability; further: nearly all actives have a fitted effect of over 35% in size;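 on Viability: series mostly up to about 46 µM; 100% = DMSO wells and 0% = empty wells without cells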
How it was run: as §1

[10] = Quantitative highthroughput screen to assess conditional lethalithy of SEM cells grown in Human Plasma-Like Medium with dialyzed fetal bovine serum (HPLM+ds) (AID 1963882); further: nearly all actives have a fitted effect of over 35% in size; on Viability: series mostly up to about 46 µM
How it was run: as §1

[11] = Quantitative highthroughput screen to assess conditional lethalithy of SEM cells grown in RPMI1640 with unreated serum (RPMI+s) (AID 1963883); further: nearly all actives have a fitted effect of over 35% in size;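 on Viability: 100% = DMSO wells and 0% = empty wells without cells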
How it was run: as §1

[12] = Quantitative highthroughput screen to assess conditional lethalithy of SEM cells grown in RPMI1640 with dialyzed fetal bovine serum (RPMI+ds) (AID 1963884); further: nearly all actives have a fitted effect of over 35% in size;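 on Viability: series mostly up to about 46 µM; 100% = DMSO control wells and 0% = empty wells without cells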
How it was run: as §1

[13] = Cellular viability qHTS for adrenocortical cancer (ACC) cell line SW-13 (AID 1963989); settings: SW-13 ACC cells viability, CellTiter-Glo, 48 h; activity (max response): hits give low values; further: nearly all actives have a fitted effect of over 65% in size;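 on activity (max response): cells grown in serum-free medium with ITS supplement; on the % scale 0 is the no-effect control and ±100 the full control effect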
How it was run: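 Luminescent ATP read-out (CellTiter-Glo, 20 min at room temperature) measured metabolically competent SW-13 cells after 48 h compound treatment. Final concentrations spanned up to 46 uM; bortezomib served as positive control.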
Potency means the concentration at half of the fitted maximal effect.

C[C@@]1(c2ncncc2F)NC(=O)c2cc(-c3cn[nH]c3)ccc21
active: Potency [1] 16.6 µM | Potency [2] 20900 nM
inactive: Potency [3]

Cc1cc(O)cc2c1[C@]1(C)CC[C@H]3C(C)(C)CCC[C@]3(C)[C@H]1C2
inactive: viability (% of control) [1] 65.3% [at 4.97 µM] | viability, % of control [2] 59.2% [at 4.97 µM] | activity change, negative = viability loss [3] -10.2% [at 3.81 µM]

COC(=O)Nc1ccc(-c2nc(N3CCOCC3)c3cnn(C4CCN(C(=O)OC)CC4)c3n2)cc1
active: Potency [1] 0.662 µM | Potency [2] 1050 nM | Potency [3] 2.51 µM

COc1cc(-c2cc(-c3ccc(N4CCNCC4)cc3)cnc2C)cc(OC)c1OC
active: Potency [1] 7.42 µM | Potency [2] 8330 nM
inactive: Potency [3]

C=C(c1ccc(C(=O)O)cc1)c1cc2c(cc1C)C(C)(C)CCC2(C)C
inactive: Potency [4] | Potency [7] | Potency [8] | Potency [9] | Potency [10] | Potency [11] | Potency [12] | activity (max response) [13] -0.298% and -6.68% | Potency [3]
active: Potency [1] 0.468 µM | Potency [5] 1050 nM | Potency [6] 469 nM

CCC(C)n1ncn(-c2ccc(N3CCN(c4ccc(OC[C@H]5CO[C@](Cn6cncn6)(c6ccc(Cl)cc6Cl)O5)cc4)CC3)cc2)c1=O (some centres not stated)
active: Potency [1] 2.88 µM
inactive: Potency [4] | Potency [5] | Potency [6] | Potency [7] | Potency [8] | Potency [9] | Potency [11] | activity (max response) [13] -10.2% and 8.84% | Potency [3]

CC(C)(C)c1cc(C(C)(C)C)c(NC(=O)c2c[nH]c3ccccc3c2=O)cc1O
active: Potency [1] 11.8 µM | Potency [13] 6310 nM | Potency [3] 7.08 µM
inactive: Potency [4] | Potency [5] | Potency [7] | Potency [8] | Potency [9] | Potency [10] | Potency [11] | Potency [12]

O=C(NCC1CN(c2ccc(N3CCOCC3=O)cc2)C(=O)O1)c1ccc(Cl)s1 (configuration not stated)
inactive: Potency [1] | Potency [10] | Potency [11] | Potency [12] | activity (max response) [13] -21.7% and -9.76% | Potency [3]
active: Potency [4] 418 nM | Potency [7] 2960 nM

O=C1C(c2c(O)[nH]c3ccccc23)=Nc2ccccc21
inactive: Potency [1] | Potency [4] | Potency [5] | Potency [7] | Potency [8] | Potency [9] | Potency [10] | Potency [11] | Potency [12] | Potency [3]

COc1cccc2c1C(=O)c1c(O)c3c(c(O)c1C2=O)C[C@@](O)(C(=O)CO)C[C@@H]3O[C@H]1C[C@H](N)[C@H](OC2CCCCO2)[C@H](C)O1 (some centres not stated)
active: Potency [1] 105 nM and 74.2 nM | Potency [13] 3.16 µM and 5.01 µM | Potency [3] 794 nM and 8.91 µM
inactive: Potency [4] | Potency [5] | Potency [7] | Potency [8] | Potency [12]

Cc1cc(C(=O)N2CCN(c3cccc(Cl)c3)CC2)n(-c2ccccc2)n1
active: Potency [1] 1.46 µM | Potency [4] 7430 nM | Potency [7] 1480 nM | Potency [8] 2960 nM | Potency [9] 3320 nM | Potency [11] 2640 nM | Potency [12] 1870 nM | Potency [3] 0.447 µM

c1ccc2c(Oc3nc(Nc4ccc(N5CCOCC5)cc4)c4ncn(C5CCCCC5)c4n3)cccc2c1
inactive: Potency [4] | Potency [5] | Potency [9] | activity (max response) [13] -10% | Potency [3]
active: Potency [1] 1.84 µM and 2.35 µM

CC(C)(C)c1cnc(CSc2cnc(NC(=O)C3CCNCC3)s2)o1
active: Potency [1] 0.296 µM | Potency [4] 1050 nM | Potency [5] 935 nM | Potency [7] 166 nM | Potency [9] 1180 nM | Potency [10] 662 nM | Potency [11] 935 nM | Potency [13] 631 nM | Potency [3] 7.94 µM

O=C(O)c1ccc(-c2c[nH]c3ncc(-c4ccccc4)cc23)cc1C1CCCC1
inactive: Potency [4] | Potency [5] | Potency [6] | Potency [3]
active: Potency [1] 1.18 µM | Potency [8] 6620 nM

COc1cc2c(cc1OC)[C@@H]1C(=O)c3ccc4c(c3O[C@@H]1CO2)C=CC(C)(C)O4
active: Potency [1] 103 nM and 93.4 nM | Potency [4] 23500 nM | Potency [6] 20900 nM | Potency [7] 18700 nM | Potency [8] 18700 nM | Potency [9] 6620 nM | Potency [11] 2640 nM | Potency [12] 16600 nM | Potency [13] 178 nM | Potency [3] 20 µM

CC(C)(C)c1cc(NC(=O)Nc2ccc(-c3cn4c(n3)sc3cc(OCCN5CCOCC5)ccc34)cc2)no1
inactive: Potency [1] | Potency [4] | Potency [5] | Potency [7] | Potency [8] | Potency [9] | activity (max response) [13] 1.45% | Potency [3]

CCC[C@H]1C[C@H](C(=O)N[C@@H]([C@@H]2O[C@@H](SC)[C@@H](O)[C@@H](O)[C@@H]2O)[C@H](C)Cl)N(C)C1
inactive: Potency [1] | Potency [4] | Potency [5] | Potency [6] | Potency [10] | Potency [11] | Potency [12]

N[C@@H](Cc1ccc(O)c(O)c1)C(=O)O
inactive: Potency [1] | Potency [4] | Potency [5] | Potency [7] | Potency [8] | Potency [9] | Potency [10] | Potency [11] | Potency [12] | activity (max response) [13] 3.64% | Potency [3]

Cc1cnc(C(=O)NCCc2ccc(S(=O)(=O)NC(=O)NC3CCCCC3)cc2)cn1
inactive: Potency [1] | Potency [4] | Potency [10] | Potency [11] | activity (max response) [13] -1.95% and -7.3% | Potency [3]
